Measurements taken from PubChem BioAssay AID1851 (National Center for Advancing Translational Sciences (NCATS), 2009).
Where “and” joins values, the source holds several entries; their conditions need not be identical. Equal values may be shown once. About 5,700 (36%) of roughly 16,000 compounds were called active. Inconclusive results (about 24%) are left out. The list shows a part of the results. Unmarked numbers belong to inactive results. Calls come from the whole dose curve; as a rule, active = well fitted curve in the direction sought with a large enough effect; inconclusive = small, poorly fitted or top-dose-only effect, or effect the other way; inactive = no such curve, though single readings can be large or run the other way.

molecular target: Cytochrome P450 1A2 (Homo sapiens) (UniProt P05177); test: Cytochrome panel assay with activity outcomes; conditions: recombinant CYP, pro-luciferin dealkylation, luminescence, p450-cyp1a2; series mostly up to 57.1 µM
Sequence (P05177 whole entry, looked up): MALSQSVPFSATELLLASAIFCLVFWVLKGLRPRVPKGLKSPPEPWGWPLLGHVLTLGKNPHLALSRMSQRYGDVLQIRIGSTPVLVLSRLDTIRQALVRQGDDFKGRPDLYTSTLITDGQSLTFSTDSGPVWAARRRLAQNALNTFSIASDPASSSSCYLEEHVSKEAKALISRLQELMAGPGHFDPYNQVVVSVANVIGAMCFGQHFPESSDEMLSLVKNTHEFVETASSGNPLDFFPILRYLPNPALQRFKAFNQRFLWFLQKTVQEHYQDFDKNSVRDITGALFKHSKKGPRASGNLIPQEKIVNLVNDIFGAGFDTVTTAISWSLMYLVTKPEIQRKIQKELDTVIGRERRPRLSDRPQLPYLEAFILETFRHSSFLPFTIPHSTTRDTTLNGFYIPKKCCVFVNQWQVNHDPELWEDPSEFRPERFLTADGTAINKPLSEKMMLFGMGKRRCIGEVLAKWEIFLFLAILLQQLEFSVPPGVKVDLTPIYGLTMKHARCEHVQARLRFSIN
% is set by controls: 0 for no effect and ±100 for the full control effect.

Row | Compound | activity, negative = inhibition | AC50
1 | COc1cccc(-c2cc(=O)c3ccccc3o2)c1N | – | 0.2 µM (active)
2 | CCOC(=O)[C@@H](O)Cc1cnc2ccccc2n1 | – | 3.16 µM (active)
3 | COc1ccccc1CNc1ncnc2ccc(-c3ccccc3C#N)cc12 | – | 1.26 µM (active)
4 | COc1ccc2c(c1)Cc1sc(NC(=O)c3ccco3)nc1-2 | – | 3.16 µM (active)
5 | C[C@@H]1O[C@H](O[C@@H]2[C@@H](Oc3cc(O)c4c(c3)O[C@H](c3ccc(O)cc3)CC4=O)O[C@@H](CO)[C@@H](O)[C@H]2O)[C@@H](O)[C@H](O)[C@@H]1O | – | inactive
6 | Cc1ccc(-c2noc(CN3CCN(C(c4ccccc4)c4ccccc4)CC3)n2)cc1 | – | inactive
7 | O=C1[C@@H]2[C@H]3[C@H](O)[C@H](O)C/C(=N/OC[C@@H](O)COCc4ccco4)[C@@H]3CC[C@H]2C(=O)N1c1ccc(F)cc1F | -10.4% [at 11.4 µM] | –
8 | C/C(CCN1CCc2nc(-c3ccccc3)c(-c3ccccc3)cc2C1)=N\O[C@@H](C)CN1CCCCc2nc(C)c(C)cc21 | -10.7% [at 11.4 µM] | –
9 | Cc1ccccc1-c1cncnc1NCc1cccs1 | – | 3.16 µM (active)
10 | Cn1c(CN2CCOCC2)nnc1SCc1ccccc1 | – | inactive
11 | O=C(CCn1nc(-c2ccc(Cl)cc2)ccc1=O)N1CCOCC1 | – | inactive
12 | C/C=C\C1=C(CO)C(=O)C2O[C@]2(CC=C(C)C)C1=O (some centres not stated) | -6.49% [at 11.4 µM] | –
13 | CCN=C(Nc1ccc(Cl)cc1)c1cccnc1 | – | inactive
14 | CCC/C=C(\CCC)C(NC(=O)c1ccc(C(F)(F)F)cc1)c1ccc(C(F)(F)F)cc1 (configuration not stated) | – | inactive
15 | CN(C(=S)Nc1ccccc1F)C1(c2ccccc2Cl)CCCCC1=O (configuration not stated) | – | inactive
16 | CCCCCOC(=O)c1c(N)n(CCOC)c2nc3ccccc3nc12 | – | 1 µM (active)
17 | COc1cc2nc3c(c([Si](C)(C)C(C)(C)C)c2cc1OC)Cn1c-3cccc1=O | – | 5.01 µM (active)
18 | O=C(c1ccco1)N1CCC2(CCN(Cc3ccccc3)CC2)CC1 | – | inactive
19 | CSc1nc(Oc2ccc(=O)[nH]n2)nc(N(C)C)n1 | – | inactive
20 | CCc1ccccc1NC(=O)c1ccc(-n2c(C)ccc2C)cc1 | – | 14.1 µM (active)
21 | COc1ccc2[nH]cc(CCNc3ncncc3-c3ccccc3OC)c2c1 | – | 2.51 µM (active)
22 | N#Cc1ccc(-c2ccc(F)cc2)nc1Sc1ccccc1 | – | 0.891 µM (active)
23 | CN(C)CCCNc1c(C(=O)O)cnc2c1cnn2C | – | inactive

Row | Compound | activity, negative = inhibition | AC50
24 | COc1ccccc1-c1ccc2ncnc(NCCNC(C)=O)c2c1 | – | 5.01 µM (active)
25 | C#CCCCO/N=C1/C[C@@H](O)[C@@H](O)[C@@H]2[C@@H]3C(=O)N(C[C@@H]4CCCO4)C(=O)[C@H]3CC[C@H]12 | -2.74% [at 11.4 µM] | –
26 | COCCNc1nc(-c2ccc(N(C)C)cc2)nc2ccccc12 | – | 0.631 µM (active)
27 | Cc1cc2ccccc2c[n+]1CC(O)C[n+]1cc2ccccc2cc1C | -17.4% [at 11.4 µM] | –
28 | C[C@H]1CCCC2(CC[N+](C)(CCC[N+](C)(C)C)CC2)C1 (some centres not stated) | -9.21% [at 11.4 µM] | –
29 | CCC(CC)C(=O)NCCN1CCN(C(=O)C(CC)CC)CC1 | – | inactive
30 | O=c1ccn(-c2cccc(C(F)(F)F)c2)nc1-c1ccn(-c2ccccc2F)n1 | – | 5.62 µM (active)
31 | Cc1ccccc1/C=N\NC(=O)c1csnn1 | – | 1 µM (active)
32 | NC(=O)/C(=N\OC(=O)c1ccco1)c1nc(-c2ccc(Br)cc2)cs1 | – | 0.447 µM (active)
33 | O=C(Nc1cc(C(F)(F)F)ccc1-n1cncn1)c1ccc(Br)cc1 | – | 0.562 µM (active)
34 | Cc1ccccc1-n1nc2c(c1NC(=O)c1ccc(S(=O)(=O)N(C)C)cc1)CSC2 | – | inactive
35 | CC(=O)OCC(=O)[C@@]1(O)CC[C@@H]2[C@H]3CCC4=CC(=O)C=C[C@]4(C)[C@]3(F)[C@@H](O)C[C@@]21C | – | inactive
36 | CCC(CC)c1nnc(NC(=O)c2cccc(S(=O)(=O)N3CCc4ccccc43)c2)s1 | – | inactive
37 | CCCC[C@@H]1CN2[C@H](c3ccc(Br)cc3)[C@H](C)CC[C@H]2C(=O)O1 | 3.25% [at 11.4 µM] | –
38 | Cc1cccc(-c2n[nH]c([N+](=O)[O-])n2)c1 | – | 14.1 µM (active)
39 | CCOc1cc2[nH]c(=S)n(CCCC(=O)NCc3ccco3)c(=O)c2cc1OCC | – | inactive
40 | Cc1ccc(CNC(=O)COC(=O)c2cnccn2)cc1 | – | 10 µM (active)
41 | CCCc1nnc(NC(=O)CCC(=O)NCc2ccccc2OC)s1 | – | inactive
42 | C=CC(=O)NC(NC(=O)C=C)c1ccc(Br)cc1 | – | inactive
43 | Cn1c(C(=O)Nc2ccccc2)cc2sccc21 | – | 8.91 µM (active)
44 | COc1ccccc1CC(=O)O/N=C(\N)Cc1cccc2ccccc12 | – | 11.2 µM (active)
45 | O=C(OCc1nnc(-c2ccccc2)o1)c1ccc2c(c1)OCCO2 | – | 2.51 µM (active)
46 | COc1cccc2cc3c(=O)oc4ccccc4c3nc12 | – | 0.0891 µM (active)

Row | Compound | activity, negative = inhibition | AC50
47 | CCS(=O)(=O)N1CCC(C(=O)NCc2ccc(F)cc2Cl)CC1 | – | inactive
48 | COc1ccc(S(=O)(=O)NCc2ccc(C(=O)N3CCN(c4ccccn4)CC3)cc2)cc1 | – | inactive
49 | Cc1cc(N(CN2CCCC2=O)C(=O)c2ccc(F)cc2)no1 | – | inactive
50 | O=S1(=O)N[C@H]2CC[C@@H]3NS(=O)(=O)N[C@H]4CC[C@H](N1)N4S(=O)(=O)N23 | 2.05% [at 11.4 µM] | –
51 | CN(C)CCCN1c2ccc3ccccc3c2Sc2cccc(Cl)c21 | – | 1 µM (active)
52 | COc1ccc(CNc2ccnc(-c3ccccc3C(F)(F)F)n2)c(OC)c1 | – | 15.8 µM (active)
53 | COCCNc1ncncc1-c1c(C)noc1C | – | inactive
54 | COCCn1c(=O)c(-c2ccc(F)c(F)c2)nc2cncnc21 | – | 0.251 µM (active)
55 | Cc1cccc(CNc2cc(-c3ccccc3Cl)ncn2)c1 | – | 3.16 µM (active)
56 | CCCC(=O)N1CCN(c2ccc(NC(=O)c3sc4ccccc4c3Cl)cc2)CC1 | – | inactive
57 | CC(C)COP(=O)(OCC(C)C)C(O)c1ccccc1F (configuration not stated) | – | inactive
58 | CN1CCN(c2ccnc(-c3cccc(NS(C)(=O)=O)c3)n2)CC1 | – | 12.6 µM (active)
59 | O=C(c1ccco1)N1CCC2(CCCN(c3ccccc3)C2)CC1 | – | inactive
60 | COc1ccc(/C=C(/C#N)C(=O)NC2CCCCC2)cc1Br | – | inactive
61 | CS(=O)(=O)N1CCC2(CC1)CN(c1ccncc1)C2 | – | inactive
62 | CC(C)=CCc1c2c(c3occ(-c4ccc(O)c(O)c4)c(=O)c3c1O)C=CC(C)(C)O2 | -3.01% [at 2.29 µM] | –
63 | CC(=O)NC1(c2cccc(F)c2)CCN(CC(=O)NC(C)C)CC1 | – | inactive
64 | Cc1ccc(-n2c3c(c(=O)[nH]c2=O)C(NS(=O)(=O)c2ccc(C)cc2)(C(F)(F)F)C(=O)N3)cc1 (configuration not stated) | – | inactive
65 | CC(CCc1ccccc1)NS(=O)(=O)c1ccccc1 (configuration not stated) | – | 14.1 µM (active)
66 | C[C@H]1[C@@H](O)[C@@H](C)\C=C/C=C\C=C/C=C\C=C/C=C\C=C/[C@@H](O[C@H]2O[C@@H](C)[C@@H](O)[C@@H](N)[C@@H]2O)C[C@@H]2O[C@](O)(C[C@@H](O)C[C@@H](O)[C@@H](O)CC[C@@H](O)C[C@@H](O)CC(=O)O[C@H]1C)C[C@@H](O)[C@H]2C(=O)O (stereo in doubt) | – | inactive
67 | Cc1cc2c(c(=O)o1)[C@H](O)[C@H]1O[C@@H]1C2=O | 2.69% [at 11.4 µM] | –
68 | CCN(C(=S)Nc1ccccc1F)C1CCCCC1 | – | 15.8 µM (active)
69 | CN(C)CCCN1c2ccccc2Sc2ccc(C(F)(F)F)cc21 | – | 1.58 µM (active) and 794 nM (active)

Row | Compound | activity, negative = inhibition | AC50
70 | COc1ccc(N2C(=O)CC(S/C(N)=N/N=C(\C)c3cccs3)C2=O)cc1 (configuration not stated) | – | 2.51 µM (active)
71 | Cn1c(=O)n(C)c2cc(/C=N/n3cnnc3)ccc21 | – | 6.31 µM (active)
72 | CC1CCCC(C)N1C(=O)c1cc(-c2ccc(Cl)c(Cl)c2)on1 (configuration not stated) | – | 5.01 µM (active)
73 | COc1ccccc1CN1CCCC2(CCN(C(=O)c3cnccn3)CC2)C1 | – | inactive
74 | CN(C)C(=O)c1ccc(-n2nc(C(F)(F)F)c3c2CCCC3)cc1 | – | 22.4 µM (active)
75 | CC1(C)Oc2ccc(NC(=O)c3ccco3)cc2O1 | – | 5.01 µM (active)
76 | CC(=O)C=NCC(=O)O | 0.0576% [at 11.4 µM] | –
77 | COc1ccc(Oc2ncc3ncc(=O)n(C4CC4)c3n2)cc1 | – | 5.01 µM (active)
78 | CC(C)NC(=O)N1CCC2(CC1)CCN(C(=O)c1csnn1)CC2 | – | inactive
79 | Cc1ccc(NC(=O)Nc2nc(-c3ccc(C)s3)cs2)cc1 | – | 1.58 µM (active)
80 | O=[N+]([O-])c1ccc(N2CCCC2)cc1N1CCCC1 | – | 0.316 µM (active)
81 | NCCn1c(=O)c(CCc2ccccc2)nc2cncnc21 | – | 12.6 µM (active)
82 | C=CCNC(=S)N1CCN(c2ncc3c(=O)c(C(=O)O)cn(CC)c3n2)CC1 | – | inactive
83 | CCOC(=O)Cn1nc(C)n(-c2ccc(C)cc2)c1=O | – | inactive
84 | Cc1ccc(Sc2nc(C)cc(C)c2S(C)(=O)=O)cc1 | – | 10 µM (active)
85 | O=C(c1csnn1)N1CCC[C@@]2(CCN(c3ccccn3)C2)C1 | – | inactive
86 | O=C(O)c1ccc2c(c1)C(=O)N(C(Cc1ccc(O)cc1)C(=O)O)C2=O (configuration not stated) | – | inactive
87 | Cc1nc2c(C#N)c(C)[nH]n2c(=O)c1Cc1ccccc1 | – | inactive
88 | C=C(NC(=O)C(=C)NC(=O)c1csc(C2=N[C@@H]3c4csc(n4)[C@@H]4NC(=O)c5csc(n5)[C@@H]([C@](C)(O)[C@H](C)O)NC(=O)[C@@H]5CSC(=N5)/C(=C/C)NC(=O)[C@@H]([C@H](C)O)NC(=O)c5csc(n5)[C@]3(CC2)NC(=O)[C@@H](C)NC(=O)C(=C)NC(=O)[C@@H](C)NC(=O)[C@@H]([C@@H](C)CC)N[C@H]2C=Cc3c([C@H](C)O)cc(nc3[C@@H]2O)C(=O)O[C@H]4C)n1)C(N)=O | -6.72% [at 25.6 µM] | –
89 | CN1CCCN(S(=O)(=O)c2ccc3c(c2)OCCO3)CC1 | – | inactive
90 | Cn1nc(C(F)(F)F)c(/C=N/OC(=O)c2ccc(Cl)cc2)c1Cl | – | 12.6 µM (active)
91 | Cn1ncc(Cl)c1C(=O)Nc1cccnc1 | – | 3.55 µM (active)
92 | CCOC(=O)C1=C[C@@]2(CC)CCCN3CCc4c(n1c1ccccc41)[C@H]32 | – | inactive
